63 compounds from PubChem BioAssay AID624255 (Broad Institute, 2012) can be followed below.

The whole screen tested about 77,000 compounds, of which about 4,600 (6%) were called active. Not shown: some 1% with an inconclusive outcome. The list comes from a sample in which actives are over-represented; it also holds similar structures and randomly drawn compounds. Values without a mark were called inactive.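 Rule for the calls: active = mean inhibition above about 93%, with at least 55% of replicates each passing it (limit read from the data, passing the limit was not always enough); inconclusive = only one of those two conditions holds; inactive = neither condition holds.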

A short description of the test: growth inhibition of T. cruzi in host fibroblasts – cell-based, beta-gal Tulahuen parasites, NIH3T3 host, luminescence, primary screen (AID 624255). Conditions: T. cruzi beta-gal in NIH3T3, GalScreen luminescence, 90 h; at 8.34 µM; active compounds read high.
Regarding `O=C(C[C@H]1C[C@@H]2c3cc(NC(=O)c4ccc5c(c4)OCO5)ccc3O[C@@H]2[C@@H](CO)O1)NCc1cccnc1`, the inhibition (commonly the change of the read-out against control, counted positive when it falls) was -76.9%.

Consider `COc1ccc(NC(=O)Nc2ccc3c(c2)C(=O)N([C@H](C)CO)C[C@@H](C)[C@@H](CN(C)C(=O)NC(C)C)OCCCC[C@H](C)O3)cc1`, for which the inhibition is 38.7%.

In the case of `COCC#Cc1ccc2c(c1)O[C@@H](CN(C)Cc1cccnc1)[C@@H](C)CN([C@H](C)CO)S2(=O)=O`, the inhibition was 70%.

With `C[C@H](O)C#Cc1ccc2c(c1)O[C@H](CN(C)Cc1cncnc1)[C@H](C)CN([C@@H](C)CO)S2(=O)=O`, the inhibition was 36.8%.

For `C[C@@H]1CN([C@H](C)CO)C(=O)c2cc(-c3ccc(C#N)cc3)cnc2O[C@@H]1CN(C)C(=O)Nc1ccccc1`, the inhibition is 33.2%.

For the compound `O=C([C@H]1[C@H](CO)[C@H]2Cn3c(ccc(C4=CCCC4)c3=O)[C@@H]1N2C(=O)c1ccncc1)N1CCCCC1`, the inhibition is 34.7%.

Regarding `N#Cc1ccc(-c2ccc3c(c2)[C@H]2[C@H](CCN2Cc2ccc4c(c2)OCO4)[C@@H](CO)N3)cc1`, the inhibition is 79.2%.

Turning to `Cc1ccc(S(=O)(=O)N(C)C[C@@H]2OCCCC[C@H](C)Oc3ccc(NS(=O)(=O)c4cn(C)cn4)cc3C(=O)N([C@H](C)CO)C[C@@H]2C)cc1`, the inhibition was 39.1%.

Regarding `COc1ccc(NC(=O)Nc2ccc3c(c2)C(=O)N([C@H](C)CO)C[C@H](C)[C@@H](CN(C)Cc2ccc(C(=O)O)cc2)OCCCC[C@H](C)O3)cc1`, the inhibition is 51%.

Turning to `CCC(=O)N(C)C[C@H]1Oc2cc(C#CC3CC3)ccc2S(=O)(=O)N([C@@H](C)CO)C[C@@H]1C`, the inhibition was 3.97%.

As to `CC(C)C#Cc1ccc([C@H]2[C@@H](CO)N3CCCCN(C(=O)Nc4ccccc4)C[C@H]23)cc1`, the inhibition is 49.6%.

Turning to `CCCN1C[C@@H](C)[C@@H](OC)CN(C)C(=O)c2ccc(NC(=O)Nc3cccc(F)c3)cc2OC[C@@H]1C`, the inhibition is 9.75%.

Turning to `CN1C[C@@H]2[C@H](c3ccccc31)[C@H](CO)N2C(=O)Nc1ccc(F)cc1`, the inhibition was 15.1%.

With `CC(C)CC#Cc1cnc2c(c1)C(=O)N([C@H](C)CO)C[C@H](C)[C@H](CN(C)CC1CCOCC1)O2`, the inhibition was 60.8%.

Turning to `CCCC(=O)Nc1ccc2c(c1)C(=O)N(C)C[C@@H](OC)[C@@H](C)CN(Cc1cncnc1)[C@@H](C)CO2`, the inhibition is -11%.

For `O=C(CC1CC1)N1CC[C@@H]2[C@H](CO)Nc3ccc(-c4ccc(F)cc4)cc3[C@@H]21`, the inhibition was 89.6%.

On to `COc1ccc(CNC(=O)C[C@H]2C[C@H]3c4cc(NS(C)(=O)=O)ccc4O[C@H]3[C@@H](CO)O2)cc1`, for which the inhibition is -53%.

With `CO[C@@H]1CN(C)C(=O)c2cc(NC(=O)Nc3cccc(F)c3)ccc2OC[C@H](C)N(C)C[C@@H]1C`, the inhibition was -11.1%.

On to `COc1cccc(S(=O)(=O)N2CCCCN3[C@H](C2)[C@@H](c2ccc(C4=CCCCC4)cc2)[C@@H]3CO)c1`, for which the inhibition was 51.4%.

Regarding `O=C(C1CCC1)N1CCCCN2[C@H](C1)[C@@H](c1ccc(C#CC3CCCC3)cc1)[C@@H]2CO`, the inhibition is 86.9%.

As to `CO[C@H](C(=O)N(C)C[C@@H]1OCc2ccccc2-c2c(n(C)c3ccccc23)C(=O)N([C@@H](C)CO)C[C@H]1C)c1ccccc1`, the inhibition is -13.2%.

On to `COc1ccc(-c2ccc3c(c2)[C@@H]2[C@@H](CCN2C(=O)Cc2ccccn2)[C@H](CO)N3C)cc1`, for which the inhibition was 90.9% (active).

Take `CNC[C@@H]1Oc2cc(-c3ccccc3OC)ccc2S(=O)(=O)N([C@@H](C)CO)C[C@H]1C`: the inhibition is 42.1%.

With `C[C@H](O)C#Cc1ccc([C@H]2[C@H]3CN(S(=O)(=O)Cc4ccccc4)CCCCN3[C@H]2CO)cc1`, the inhibition was 110% (active).

Regarding `CN(C)C(=O)c1ccc(-c2ccc3c(c2)[C@H]2[C@H](CCN2C(=O)c2ccc4c(c2)OCO4)[C@H](CO)N3)cc1`, the inhibition is 99.5% (active).

With `COc1ccccc1C#Cc1ccc([C@@H]2[C@H](CO)N3CCCCN(C(=O)C4CC4)C[C@@H]23)cc1`, the inhibition was 110% (active).

In the case of `CN1[C@@H]2CN(C(=O)c3ccc(F)cc3)c3ccccc3[C@@H]2[C@@H]1CO`, the inhibition was -2.39%.

Consider `CN1c2ccc(-c3ccc(F)cc3)cc2[C@@H]2[C@@H](CCN2C(=O)c2cccnc2)[C@H]1CO`, for which the inhibition is 84%.

Take `OC[C@@H]1[C@@H](c2ccc(-c3ccccc3F)cc2)[C@@H]2CN(Cc3cncnc3)CCCCN12`: the inhibition is 74.2%.

Turning to `COc1ccc(S(=O)(=O)N(C)C[C@H]2OCCCC[C@H](C)Oc3ccc(NS(=O)(=O)c4c(C)noc4C)cc3C(=O)N([C@@H](C)CO)C[C@@H]2C)cc1`, the inhibition was 23.4%.

Consider `COc1ccc(NC(=O)N[C@@H]2CC[C@H](CC(=O)NC3CCC3)O[C@H]2CO)cc1`, for which the inhibition was 16%.

For the compound `COCC(=O)Nc1ccc2c(c1)[C@H]1C[C@H](CC(=O)NCc3ccc(OC)cc3)O[C@@H](CO)[C@H]1O2`, the inhibition was 4.09%.

On to `CCCNC(=O)C[C@H]1C[C@@H]2c3cc(NS(=O)(=O)c4cccc(OC)c4)ccc3O[C@@H]2[C@@H](CO)O1`, for which the inhibition was -11.6%.

Regarding `CO[C@@H]1CN(C)C(=O)c2cc(NC(=O)C3CC3)ccc2OC[C@@H](C)N(C(=O)NC(C)C)C[C@@H]1C`, the inhibition is 72%.

Turning to `O=C(C[C@@H]1C[C@H]2c3cc(NC(=O)CC4CC4)ccc3O[C@H]2[C@@H](CO)O1)NCc1ccc2c(c1)OCO2`, the inhibition was 30.3%.

On to `O=S(=O)(Cc1ccccc1)N1CCCCN2[C@@H](CO)[C@H](c3ccc(-c4ccccc4)cc3)[C@@H]2C1`, for which the inhibition is 110% (active).

On to `C[C@@H]1CN([C@@H](C)CO)S(=O)(=O)c2ccc(C3=CCCC3)cc2O[C@@H]1CN(C)Cc1ccncc1`, for which the inhibition is 69.1%.

As to `COc1cccc(-c2ccc3c(c2)[C@@H]2[C@@H](CCN2C(=O)CN2CCOCC2)[C@H](CO)N3)c1`, the inhibition was 88.3%.

As for `N#C[C@@H]1[C@@H](c2ccc(-c3ccccc3)cc2)[C@@H](CO)N1C(=O)Cc1ccccc1`, the inhibition was 31%.

Turning to `COCC#Cc1ccc2c(c1)O[C@@H](CN(C)S(C)(=O)=O)[C@H](C)CN([C@H](C)CO)S2(=O)=O`, the inhibition was 2.15%.

Regarding `OC[C@@H]1Nc2ccc(-c3cccc(F)c3)cc2[C@H]2[C@@H]1CCN2Cc1ccncc1`, the inhibition was 115% (active).

For `CC(C)CC#Cc1ccc2c(c1)O[C@H](CN(C)Cc1ccncc1)[C@H](C)CN([C@H](C)CO)S2(=O)=O`, the inhibition was 118% (active).

On to `COc1ccc(CN(C)C[C@H]2OCCCC[C@H](C)Oc3ccc(NC(=O)Nc4ccc5c(c4)OCO5)cc3C(=O)N([C@H](C)CO)C[C@@H]2C)cc1`, for which the inhibition is 98.7% (active).

Regarding `O=C(Nc1ccc(F)cc1)N1CCCCN2[C@H](CO)[C@H](c3ccc(C#Cc4ccccc4)cc3)[C@H]2C1`, the inhibition was 76.6%.

On to `CCCNC(=O)C[C@@H]1CC[C@@H]2[C@H](COc3ccc(NC(=O)C4CCOCC4)cc3C(=O)N2C)O1`, for which the inhibition is 47.3%.

As to `CN1c2ccc(-c3ccc(F)cc3)cc2[C@@H]2[C@@H](CCN2S(=O)(=O)c2ccc(F)cc2)[C@@H]1CO`, the inhibition was 90.2%.

Consider `CCCC#Cc1cnc2c(c1)C(=O)N([C@H](C)CO)C[C@H](C)[C@H](CN(C)C(=O)Cc1ccncc1)O2`, for which the inhibition was -5.16%.

As for `CCNC(=O)Nc1ccc2c(c1)C(=O)N(C)[C@@H]1CC[C@@H](CC(=O)NC3CCCCC3)O[C@H]1CO2`, the inhibition was 12.5%.

Regarding `COc1ccc(S(=O)(=O)Nc2ccc3c(c2)C(=O)N(C)C[C@@H](OC)[C@H](C)CN(C(=O)NC(C)C)[C@H](C)CO3)cc1`, the inhibition is -70.7%.

Take `COc1ccc(NC(=O)N(C)C[C@H]2Oc3c(NC(=O)NC(C)C)cccc3C(=O)N([C@@H](C)CO)C[C@H]2C)cc1`: the inhibition is 39.4%.

Take `C[C@H](CO)N1C[C@H](C)[C@@H](CN(C)Cc2ccc(C(=O)O)cc2)OCCCC[C@H](C)Oc2ccc(NC(=O)c3ccccc3)cc2C1=O`: the inhibition was 20.3%.

For `CN(C)CC#Cc1ccc([C@H]2[C@H]3CN(S(=O)(=O)c4ccccc4F)CCCCN3[C@H]2CO)cc1`, the inhibition was 106% (active).

As to `Cc1ccc(-c2ccc3c(c2)O[C@H](CN(C)C)[C@@H](C)CN([C@H](C)CO)S3(=O)=O)cc1`, the inhibition is 107% (active).

For the compound `C[C@@H]1CN([C@H](C)CO)C(=O)c2cc(NS(=O)(=O)c3cccs3)ccc2O[C@@H](C)CCCCO[C@@H]1CN(C)S(=O)(=O)c1cccs1`, the inhibition is -40.5%.

Take `C/C=C/c1ccc2c(c1)O[C@H](CN(C)C(=O)Cc1ccncc1)[C@@H](C)CN([C@@H](C)CO)S2(=O)=O`: the inhibition is 20.3%.

As for `CC(C)C#Cc1ccc2c(c1)O[C@H](CN(C)Cc1ccccn1)[C@H](C)CN([C@H](C)CO)S2(=O)=O`, the inhibition was 57.8%.

As for `C[C@@H]1CN([C@@H](C)CO)C(=O)c2cc(NS(=O)(=O)c3cn(C)cn3)ccc2O[C@@H](C)CCCCO[C@@H]1CN(C)Cc1ccncc1`, the inhibition was -84.1%.

Regarding `C[C@H]1CN([C@@H](C)CO)S(=O)(=O)c2ccc(C3=CCCC3)cc2O[C@@H]1CN(C)Cc1ccccc1`, the inhibition is 99.6% (active).

Turning to `C[C@@H]1CCCCO[C@H](CN(C)Cc2ccccc2)[C@H](C)CN([C@@H](C)CO)C(=O)c2cc(NS(=O)(=O)c3ccccc3)ccc2O1`, the inhibition is 86%.

As to `C[C@@H]1CCCCO[C@@H](CN(C)S(C)(=O)=O)[C@@H](C)CN([C@@H](C)CO)C(=O)c2cc(NS(=O)(=O)c3ccc(Cl)cc3)ccc2O1`, the inhibition is 46.7%.

Regarding `CN1c2ccc(Br)cc2[C@H]2[C@H](CCN2S(=O)(=O)c2ccccc2)[C@@H]1CO`, the inhibition was 95.5%.

Turning to `COc1ccccc1-c1ccc2c(c1)[C@H]1[C@H](CCN1S(=O)(=O)c1ccccc1)[C@@H](CO)N2`, the inhibition was 77.3%.

Turning to `COc1ccc(-c2ccc3c(c2)[C@@H]2[C@@H](CCN2S(=O)(=O)c2ccccc2F)[C@H](CO)N3)cc1`, the inhibition was 36.8%.
